In PubChem BioAssay (NCATS):
Records with an inconclusive call do not appear. Calls of active or inactive are those of the source. The call rests on the fitted dose curve; in most records, active means well fitted inhibition curve with a large enough effect; inconclusive means small, poorly fitted or top-dose-only effect; inactive means flat fitted curve, though single readings scatter.
Potency means the concentration at half of the fitted maximal effect.

The molecules below were run on PC26 (assay: qHTS profiling for inhibitors of Plasmodium falciparum proliferation (AID 504749; further: nearly all actives have a fitted effect of over 60% in size;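 on activity, negative = inhibition: 0% = DMSO vehicle and full inhibition = artemisinin control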)). Conditions: P. falciparum in erythrocytes, SYBR Green DNA, 72 h; series mostly up to 28.7 µM; activity, negative = inhibition: at the top concentration.
Summary of the method: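 Fluorescence of SYBR Green-bound parasite DNA, read at 485/535 nm, served as the growth measure. Infected erythrocytes were cultured with compound 72 h; artemisinin (0.29 uM) and DMSO wells defined the normalization range.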
With `C[n+]1c2cc(N)ccc2cc2ccc(N)cc21` the Potency was 1.35 µM (active).
In the case of `O=C(OC[C@@H]1O[C@@](O)(COC(=O)c2cccnc2)[C@H](OC(=O)c2cccnc2)[C@H]1OC(=O)c1cccnc1)c1cccnc1`, the “activity, negative = inhibition” value is reported as 0.884% (inactive).
In the case of `O=[N+]([O-])O[C@H]1CO[C@H]2[C@@H]1OC[C@H]2O`, the “activity, negative = inhibition” value is reported as 18.9% (inactive).
With `COc1cccc(OC)c1C(=O)NC1C(=O)N2C1SC(C)(C)C2C(=O)O` (stereo not given) the “activity, negative = inhibition” value was -0.244% (inactive).
For `NC[C@@H]1O[C@H](OC2[C@@H](CO)O[C@@H](OC3[C@H](O)[C@H](N)C[C@H](N)[C@H]3OC3O[C@H](CO)[C@@H](O)[C@H](O)[C@@H]3N)[C@H]2O)C(N)[C@H](O)[C@@H]1O` (stereo not given in full), the “activity, negative = inhibition” value was -0.818% (inactive).
With `Cc1ccc(S(=O)(=O)NC(=O)NC(C)Cc2ccccc2)cc1` (stereo not given) the “activity, negative = inhibition” value was 6.76% (inactive).
For `OCCOC[C@H]1O[C@H](OCCO)[C@H](OCCO)[C@@H](OCCO)[C@@H]1OCCO` (tested in a mixture with another compound), the “activity, negative = inhibition” value was 7.6% (inactive).
For `C[S+](C)CC[C@H](N)C(=O)O`, the “activity, negative = inhibition” value was 0.302% (inactive).
With `CC[C@@H]1/C=C(\C)C[C@H](C)C[C@H](OC)[C@H]2O[C@@](O)(C(=O)C(=O)N3CCCC[C@H]3C(=O)O[C@H](/C(C)=C/[C@@H]3CC[C@H](Cl)[C@H](OC)C3)[C@H](C)[C@@H](O)CC1=O)[C@H](C)C[C@@H]2OC` the “activity, negative = inhibition” value was -2.11% (inactive).
For `NC(=O)C1CC2(NC(=O)NC2=O)c2cc(F)ccc2O1` (stereo not given), the “activity, negative = inhibition” value was 21.2% (inactive).
`CN1[C@@H]2CC[C@@H]1CC(OC(=O)[C@H](CO)c1ccccc1)C2` (stereo not given in full) was tested, and the “activity, negative = inhibition” value was -0.965% (inactive).
In the case of `CC[C@@]1(O)C[C@H](O[C@H]2C[C@@H](N(C)C)[C@@H](O[C@H]3C[C@@H](O)[C@@H](O[C@H]4CCC(=O)[C@@H](C)O4)[C@@H](C)O3)[C@@H](C)O2)c2c(cc3c(c2O)C(=O)c2c(O)cccc2C3=O)[C@H]1C(=O)OC`, the Potency is reported as 1.2 µM (active).
For `CCCCCCCCCCCC(=O)OCC(O)C1OCC(O)C1O` (stereo not given), the “activity, negative = inhibition” value was 12.6% (inactive).
For `C/C1=C2/[N-]C(C(CC(N)=O)[C@@]2(C)CCC(=O)NCC(C)OP(=O)([O-])O[C@H]2[C@@H](O)[C@@H](n3cnc4cc(C)c(C)cc43)O[C@@H]2CO)[C@]2(C)N=C(/C(C)=C3N=C(/C=C4N=C1C(CCC(N)=O)C\4(C)C)[C@@H](CCC(N)=O)[C@]\3(C)CC(N)=O)[C@@H](CCC(N)=O)[C@]2(C)CC(N)=O.CC(=O)O.[Co]` (stereo not given in full), the “activity, negative = inhibition” value was 6.09% (inactive).
In the case of `CC1(C)OC[C@@H]2O[C@@]3(C(=O)O)OC(C)(C)O[C@@H]3[C@@H]2O1`, the “activity, negative = inhibition” value is reported as 2.48% (inactive).
In the case of `Cc1ccccc1N1C(=O)c2cc(N)ccc2N/C1=C\F`, the “activity, negative = inhibition” value is reported as -3.51% (inactive).
In the case of `CCC(C(=O)O)C1OC(C(C)C(O)C(C)C(=O)C(CC)C2OC3(C=CC(O)C4(CCC(C)(C5CCC(O)(CC)C(C)O5)O4)O3)C(C)CC2C)C(C)CC1C` (stereo not given), the Potency is reported as 0.0757 µM (active).
For `O=C1C(I)=CC(=C(c2cc(I)c(O)c(I)c2)c2ccccc2C(=O)O)C=C1I`, the “activity, negative = inhibition” value was -3.33% (inactive).
With `COC1CC2CCC(C)[C@](O)(O2)C(=O)C(=O)N2CCCCC2C(=O)OC(C(C)CC2CCC(O)C(OC)C2)CC(=O)C(C)/C=C(/C)C(O)C(OC)C(=O)C(C)CC(C)C=CC=C/C=C\1C` (stereo not given in full) the Potency was 3.79 µM (active).
`CC(=O)OCC(=O)[C@@]1(O)CCC2C3C[C@H](C)C4=CC(=O)C=CC4(C)C3C(O)CC21C` (stereo not given in full) was tested, and the “activity, negative = inhibition” value was -4.87% (inactive).
In the case of `CN[C@H](C)CCC=C(C)C`, the Potency is reported as 0.19 µM (active).
For `CC1(C)C2CC[C@]1(C)[C@@H](O)C2`, the “activity, negative = inhibition” value was 2.98% (inactive).
In the case of `OCC1O[C@H](Oc2ccc(O)cc2)C(O)C(O)C1O` (stereo not given in full), the “activity, negative = inhibition” value is reported as 1.36% (inactive).
With `Nc1nc(F)nc2c1ncn2[C@@H]1O[C@H](CO)[C@@H](O)[C@H]1O` the “activity, negative = inhibition” value was -2.06% (inactive).
In the case of `CC1OC(OCC2OC(Oc3c(-c4ccc(OCCO)c(OCCO)c4)oc4cc(OCCO)cc(O)c4c3=O)C(O)C(O)C2O)[C@@H](O)C(O)C1O` (stereo not given in full), the “activity, negative = inhibition” value is reported as -6.43% (inactive).
